# Screening results as filed in PubChem.
# Most compounds without a hit are left out; they make up all but 5.7% or so of the library.
# Nrf2 block = Nrf2 qHTS screen for inhibitors; A549 ARE-Fluc reporter, luciferase luminescence, 18-24 h; Potency, µM (top dose mostly 46 µM), for inactives: at the highest dose activity change, negative = inhibition, hits mostly inhibitors; hit rate 2.1% among 360,000; AID 504444, 2011; also: potency is read from the fitted curve at half-maximal effect; nearly all actives have a fitted effect of over 60% in size
#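 Concentration-response testing used A549 ARE_Fluc cells at 5000 cells/well. Following an 18-24 h compound incubation, viability was read by fluorescence (Ex 405/Em 525) and luciferase output by luminescence.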
# KB-3-1 tox = qHTS assay for MDR1-selective chemotherapeutics: Primary screen using the parental adenocarcinoma cell KB-3-1. KB-3-1 viability, CellTiter-Glo ATP luminescence, 72 h. Potency, µM (highest dose often 46.1 µM), usual class: cytotoxic. hit rate 1.4% among 400,000. AID 1347075, 2019; also: potency is read from the fitted curve at half-maximal effect; nearly all actives have a fitted effect of over 60% in size
#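 Cells are dispensed, compounds pinned in, plates held at 37 °C for 72 h, then CellTiter-Glo is added and luminescence read after 10 minutes. Cell line: parental KB-3-1 in phenol-red-free DMEM, 10% FBS.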
# A549 viability = Nrf2 qHTS screen for inhibitors: counterscreen for cytotoxicity; A549 ARE-Fluc cells, CellTiter-Fluor viability, 18-24 h; Potency, µM (highest dose often 46 µM), inactives show at the highest dose activity change, negative = cytotoxicity, most hits filed as inhibitors; hit rate 0.16% among 390,000; AID 504648, 2011; also: potency is read from the fitted curve at half-maximal effect
#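 Cytotoxicity counterscreen: CellTiter-Fluor fluorescence was measured in A549 ARE_Fluc cells after 18-24 h of compound exposure in a concentration series. The subsequent BugLite luminescent read reports ARE-luciferase activity.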
# PI4K2A block = qHTS for small molecular inhibitors of PI4K2A; purified PI4K2A, ADP-Glo luminescence, 1 h; stronger effect = lower value; hit rate 0.13% among 420,000; activity change, negative = inhibition, % at 76.9 µM; Phosphatidylinositol 4-kinase type 2-alpha (Homo sapiens), Q9BTU6; AID 1346378, 2018; in the data active = activity change below about -50%; inconclusive = mostly about -30% to -49%;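 also: -100% = wells without enzyme as full effect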
# Target sequence (Q9BTU6 whole entry, looked up): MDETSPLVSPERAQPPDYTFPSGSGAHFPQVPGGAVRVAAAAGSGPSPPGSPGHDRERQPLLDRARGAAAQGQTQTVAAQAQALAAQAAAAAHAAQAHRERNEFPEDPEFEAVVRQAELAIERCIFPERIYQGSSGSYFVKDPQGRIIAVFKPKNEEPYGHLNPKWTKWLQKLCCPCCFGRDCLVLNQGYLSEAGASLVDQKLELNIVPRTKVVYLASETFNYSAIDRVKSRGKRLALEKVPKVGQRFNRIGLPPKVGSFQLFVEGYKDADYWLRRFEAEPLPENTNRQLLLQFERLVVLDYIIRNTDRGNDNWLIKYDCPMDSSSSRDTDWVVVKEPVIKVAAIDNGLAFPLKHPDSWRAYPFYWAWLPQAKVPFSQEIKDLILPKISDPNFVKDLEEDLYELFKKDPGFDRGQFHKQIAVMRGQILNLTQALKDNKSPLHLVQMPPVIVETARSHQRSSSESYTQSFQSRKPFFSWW
#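 In this quantitative HTS, ADP production by PI4K2A was quantified luminescently after 1 h at ambient temperature; 100 microM adenosine served as plate-quality control.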
# KB-V1 cytotox = qHTS assay for MDR1-selective chemotherapeutics: Primary screen using the drug-selected MDR subline cells KB-V1; Potency, µM (series often up to 46.1 µM), hits mostly cytotoxic; hit rate 3.4% among 400,000; KB-V1 MDR cells viability, CellTiter-Glo, 72 h; also: potency is read from the fitted curve at half-maximal effect; nearly all actives have a fitted effect of over 60% in size
#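 Compound-treated KB-V1 multidrug-resistant cells, 72 h, 37 degrees C; viability by CellTiter-Glo. Fitted qHTS curves give the values.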
# Giardia killer = Small Molecules that selectively kill Giardia lamblia: qHTS. hit rate 0.15% among 340,000. activity change, % at 7.66 µM, hits read low. Giardia lamblia trophozoite viability; in the data active = activity change below about -80%; inconclusive = between about -30% and that limit;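 also: parasites exposed to compound for two days anaerobically before the ATP read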
#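 Viability, read as ATP luminescence: trophozoites at 100 cells/well, compound added, 48 hrs anaerobic at 37 deg C, then 15-30 min room-temperature development before reading.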
# Starred values were filed as active, the others as inactive; i = inactive; ? = inconclusive; · = no result given; ! = not active in a repeat; [ ] = dose if it differs, or a comment. Unless noted, calls follow the shape of the dose curve; as a rule, active = well fitted curve in the direction sought with a large enough effect; inconclusive = small, poorly fitted or top-dose-only effect, or another doubt; inactive = no such curve, though single readings can be large; an effect the other way counts as inactive or inconclusive. Unless noted, % is scaled to controls: 0 for no effect and ±100 for the full control effect.
SMILES,Nrf2 block,KB-3-1 tox,A549 viability,PI4K2A block,KB-V1 cytotox,Giardia killer
COc1ccc2c(c1)CN1C(=O)N(Cc3ccc(F)cc3)S(=O)(=O)CC21 (stereo not drawn),·,·,·,2.4,·,·
Cc1cc2nc(-c3ccc(SCc4ccccc4C#N)nc3)[nH]c2cc1C,-7.1%,i,-7.9%,-1.6,20.6µM*,-1.8
Cc1ccc(NC(=O)Cc2ccc3c(c2)CCCC3)cc1C,2.3%,i,0.2%,-0.9,i,3.1
COc1cc(C2C(C#N)=C(N)Oc3c2ccc2ccccc32)ccc1OCC(=O)Nc1ccc(C)cc1 (stereo not drawn),-15.2%,?,-3.0%,-4.0,?,-19.0
Cc1cc(SCC(=O)Nc2ncc(Cl)cc2Cl)nc2ccccc12,4.1%,i,-7.5%,1.0,6.51µM*,-2.6
O=C(c1ccco1)N1CCNCC1,·,·,·,0.2,·,·
O=C(c1ccccc1)c1ccc2nc(-c3ccc(NC(=O)c4ccccc4F)cc3)[nH]c2c1,10.3µM*,i,?,-11.5,i,8.6
CC(OC(=O)c1ccccc1NCCO)C(=O)NC1CCCCC1C (stereo not drawn),-20.9%,i,0.1%,-6.2,9.2µM*,-7.4
CCN(CC)CCOc1ccc2c(c1)C(=NO)c1cc(OCCN(CC)CC)ccc1-2,?,i,8.2µM*,0.2,i,-3.1
CCN1C(=O)[C@H]2[C@@H](c3ccc(-c4cccc(Cl)c4)c(OC)c3)N3CCCC[C@@]3(C(=O)OC)[C@H]2C1=O,?,i,0.5%,5.9,20.6µM*,2.9
CN1/C(=C/C=C(C#N)C#N)C(C)(C)c2ccccc21,0.2%,i,-1.2%,0.7,?,-10.3
Cc1cccc(N2CCN(S(=O)(=O)c3ccc4[nH]c(=O)ccc4c3)CC2)c1C,18.4µM*,?,-25.1%,-2.6,?,-8.4
CN(c1ccccc1)S(=O)(=O)c1nnc(NC(=O)c2ccco2)s1,7.31µM*!,i,-2.8%,-2.3,i,-14.3
COP1(=O)CCOCC[C@H](CC(C)C)NC(=O)[C@H](CC(C)C)N1 (stereo partly drawn),·,·,·,-6.0,·,·
COC(=O)c1cc(S(N)(=O)=O)ccc1OC,·,·,·,2.6,·,·
COc1ccc(C(C)=O)cc1CSc1nnc(-c2ccncc2)n1C,5.0%,i,11.4%,16.5,i,11.1
Cc1cc(C)cc(C(=O)NCC(=O)N2CCN(C(c3ccccc3)c3ccccc3)CC2)c1,18.1%,?,-3.0%,5.9,18.4µM*,5.0
NC(=O)C1CCN(c2ncc(Br)s2)CC1,·,·,·,-7.6,·,·
CC(C)CCNC(=O)CSCc1cnn(-c2ccccc2)c1-n1cccc1,-18.5%,·,4.4%,1.4,·,·
Nc1cc(=O)[nH]c2c1CCC2,·,?,·,·,i,·
Cc1c(Cl)c([N+](=O)[O-])nn1CC(=O)NC(C)c1ccccc1 (stereo not drawn),-7.5%,i,-1.9%,-6.0,i,-12.3
COc1ccc(C[C@H]2CN3C(=NC[C@@H]3Cc3ccc(O)cc3)N2CCNC(=O)c2ccc(C)c(Br)c2)cc1,9.6%,16.4µM*,-19.8%,-0.2,i,-25.5
COc1cc2c(=O)c(C(=O)c3ccc(C)c(C)c3)cn(Cc3ccccc3)c2cc1OC,20.0%,i,-10.2%,-0.1,i,·
Cc1ccc(C(=O)N2CCN(c3ccc(F)cc3)CC2)cc1S(=O)(=O)N1CCCCC1,11.6µM*,?,-10.3%,2.6,?,3.1
NC(=O)c1ccccc1OCc1nnc(-c2ccccc2Br)o1,?,i,5.9%,-1.1,18.4µM*,17.3
SMILES,Nrf2 block,KB-3-1 tox,A549 viability,PI4K2A block,KB-V1 cytotox,Giardia killer
Cc1coc2c1C(=O)C(=O)c1c-2ccc2c(C)cccc12,20.7%,9.2µM*,-9.0%,?,9.2µM*,-7.5
CN(Cc1ccccc1)C(=O)CSc1cc(=O)n(C)c2ccccc12,?,i,-2.5%,6.3,?,9.8
CS(=O)(=O)N1CCN(c2ccnc3cc(Cl)ccc23)CC1,-14.7%,i,4.6%,-3.8,i,-6.2
CC[n+]1cccc(-c2nc3ccccc3s2)c1,?,?,-10.1%,-0.1,i,-16.0
Cc1c(N/N=C(\C#N)C(=O)c2ccccc2)c(=O)n(-c2ccccc2)n1C,?,?,20.6µM*,2.1,?,14.2
Cc1ccc(S(=O)(=O)N2[C@@H](c3ccc(Br)cc3)C(C(=O)O)=CC[C@H]2c2ccc(Cl)c(Cl)c2)cc1,25.9µM*,i,-16.1%,-0.9,i,-23.4
COC(CNC(=O)[C@H](Cc1ccccc1)NC1(C(=O)NC2CCCCC2)CCCC1)OC,·,·,·,-3.9,·,·
COc1ccc(-c2noc(CCC(=O)O)n2)cc1,-16.7%,i,-1.0%,-7.4,i,9.4
O=[N+]([O-])c1cccc(C2=Nn3c(nnc3-c3ccccc3)SC2)c1,·,·,·,2.6,·,·
O=C(Cn1nc(CNc2ccc(Br)cc2)[n+]2c1CCCCC2)c1ccc([N+](=O)[O-])cc1,-16.8%,13µM*,-7.1%,0.3,i,-9.7
COP(N)(=O)C(CC(C)C)NC(=O)OCc1ccccc1 (stereo not drawn),·,·,·,-0.4,·,·
Oc1ccc2ccccc2c1/C=N/Nc1ccccc1,2.5%,?,-2.2%,-4.7,i,-8.9
CCCNC(=O)c1ccccc1NC(=O)c1ccccc1N(C)S(=O)(=O)c1ccc(C)cc1,?,18.4µM*,?,-1.7,?,17.1
COc1ccc(CNC(=O)c2csc(Cc3ccc(Cl)cc3)n2)cc1,23.1µM*,i,8.9%,-5.6,?,3.0
COC(=O)[C@]12C[C@H](CC(=O)N3CCOCC3)C(=O)N(Cc3ccco3)C1=C[C@H](C1CCCC1)O[C@@H]2C,·,·,·,-2.6,·,·
COc1ccc(-n2c(SCc3nc4ccccc4[nH]3)nc3ccccc3c2=O)cc1,·,·,·,-0.1,·,·
COc1cc(OC)cc(C2=Nn3c(nnc3-c3ccccc3OC)SC2)c1,10.5%,·,-2.6%,·,·,·
Cc1ccc(N=Cc2c(C)[nH]n(-c3nc4ccccc4[nH]3)c2=O)cc1,20.6µM*,8.2µM*,7.2%,-30.0,6.51µM*,?
CC(=O)N1CCc2cc(S(=O)(=O)NC3CCN(C(=O)OCc4ccccc4)CC3)ccc21,·,·,·,-3.9,·,·
